Assay outcomes as filed in PubChem BioAssay.
D2 antag: antagonists of human D2 dopamine receptor. P14416. HEK293 TREx D2 cells, calcium flux, dopamine EC80. inhibition, % at 10 µM. hit rate 2% among 340,000. AID 485344; in the data active means inhibition above about 30%; inactive means below that, where a call was filed
Target sequence (P14416 whole entry, looked up): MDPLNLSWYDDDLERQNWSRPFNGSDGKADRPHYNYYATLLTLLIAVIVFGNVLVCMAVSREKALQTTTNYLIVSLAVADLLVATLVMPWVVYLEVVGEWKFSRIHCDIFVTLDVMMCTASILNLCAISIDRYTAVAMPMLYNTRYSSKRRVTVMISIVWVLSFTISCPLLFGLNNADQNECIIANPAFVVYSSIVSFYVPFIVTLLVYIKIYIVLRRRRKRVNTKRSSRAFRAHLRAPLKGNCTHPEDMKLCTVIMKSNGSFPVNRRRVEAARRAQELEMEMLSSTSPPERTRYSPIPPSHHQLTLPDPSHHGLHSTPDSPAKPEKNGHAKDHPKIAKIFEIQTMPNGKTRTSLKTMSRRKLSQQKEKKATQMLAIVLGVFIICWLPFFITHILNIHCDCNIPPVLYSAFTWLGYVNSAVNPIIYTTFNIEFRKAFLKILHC
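Tetracycline-induced HEK293 T-REx cells expressing D2 force-coupled to calcium signalling were dye-loaded, exposed to compound for 180 s, then challenged with an EC80 of dopamine; calcium flux was followed kinetically for a further 180 s.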
D2 PAM-1: positive allosteric modulators of human D2 dopamine receptor. P14416. HEK293 T-REx D2, calcium flux, EC20 dopamine potentiation. potentiation, % at 10 µM. hit rate 0.34% among 340,000;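 active means potentiation over 3 SD above the plate norm, cut at about 30% in these data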
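Cells plated with tetracycline inducer and held overnight at 30 C; calcium dye loaded 30–90 min at room temperature; baseline taken, compound added and read 180 s; EC20 dopamine then added and read 180 s.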
D2 PAM-2: human D2 receptor positive allosteric modulation; DiscoveRx D2 beta-arrestin cells, luminescence, 90 min; 100% = 57 uM dopamine signal; AID 624464; P14416; hit rate 0.23% among 360,000; potentiation, % (no concentration beside the values); in the data active means potentiation above about 50%; inconclusive means mostly about 30% to 49%
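PathHunter D2 cells, attached overnight at 37 deg C, received compound in DMSO plus dopamine at EC20 (50 nM final) for 90 min at 37 deg C. Beta-arrestin recruitment was read as luminescence after 1 h with detection reagent at ambient temperature.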
D2 ag-1: agonists of human D2 dopamine receptor (beta-arrestin) | hit rate 0.084% among 360,000 | activation, % (test concentration not listed) | P14416 | DiscoveRx PathHunter D2 beta-arrestin, luminescence, 90 min; 100% = 57 uM dopamine signal; in the data active means activation above about 40%; inconclusive means between about 15% and that limit
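Agonist mode: compounds alone added to overnight-plated D2 PathHunter cells for 90 min at 37 C, with 57 uM final dopamine (EC100) defining full response. Beta-arrestin recruitment detected by chemiluminescent reagent, read after 1 h at ambient temperature.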
D2 ag-2: D2 dopamine receptor (human) agonism | activation, % at 2 µM | P14416 | HEK293 T-REx D2 cells, calcium flux agonist mode | hit rate 0.53% among 340,000;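 active means activation over 3 SD above normal in the single-dose calcium agonist read, cut at about 30% in these data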
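Agonism is scored from calcium flux in a force-coupled, inducible HEK293 cell line expressing D2, read kinetically for 180 s after compound addition against dopamine controls.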
Large screens that a line does not name were inactive. Compounds with a hit are over-represented: about 2.4% of the library has one in this group of screens.

COc1cccc(OC(=O)N2CCOCC2)c1	none
Cc1csc(SC(C)C(=O)Nc2ccc(Cl)cn2)n1 (stereo not drawn)	D2 antag 43.2
COc1ccc(/C=C/C(=O)Nc2ccccc2C(F)(F)F)cc1	none
Cc1ccccc1/C(N)=N/OC(=O)c1cccs1	D2 PAM-2 138.6, D2 ag-1 inconclusive (no result: D2 antag, D2 PAM-1, D2 ag-2)
O=C(NCC1COCCO1)c1cc(COc2ccc(F)cc2F)on1 (stereo not drawn)	none
O=C(c1ccco1)N1CCN(C(=S)Nc2ccc(F)cc2)CC1	none
O=C(c1ccc(N2CCOCC2)c([N+](=O)[O-])c1)N1CCN(c2ccccc2)CC1	none (no result: D2 antag, D2 PAM-1, D2 ag-2)
CCCCOc1ccc(C(C)NC(=O)c2cccc(Nc3nc4ccccc4n4nnnc34)c2)cc1 (stereo not drawn)	none (no result: D2 antag, D2 PAM-2, D2 ag-1)
Clc1ccc(Cn2ncc3c(N4CCN(c5ccccc5)CC4)ncnc32)cc1	none (no result: D2 antag, D2 PAM-1, D2 ag-2)
N/C(CN1CCCC1=O)=N\OC(=O)c1ccc(Cl)c(Cl)c1	D2 PAM-2 110.2, D2 ag-1 inconclusive
CC(C)Oc1ccc(CNC(=O)CCCn2c(=O)c3cccn3c3cccnc32)cc1	none (no result: D2 antag, D2 PAM-2, D2 ag-1)
COc1ccccc1NS(=O)(=O)c1cccc(C(=O)NC2CCN(Cc3ccccc3)CC2)c1	D2 antag 100.5
CCOc1ccccc1-n1c(SCC(=O)NC)nnc1-c1ccco1	none
COC(=O)c1ccc(CNC(=O)c2ccc(S(=O)(=O)N(C)c3ccccc3OC)cc2)cc1	D2 antag 49
O=C(CSc1nccn1Cc1ccc(F)cc1)Nc1ccc2c(c1)OCO2	none (no result: D2 antag, D2 PAM-1, D2 PAM-2, D2 ag-1)
COc1cc(NC(=O)CSc2ccc(-c3sc(-c4ccccc4)nc3C)nn2)cc(OC)c1	none (no result: D2 antag, D2 PAM-2, D2 ag-1)
Cc1cc(NC(=O)CCC(=O)N(Cc2ccccc2)C2(C(=O)NC3CCCCC3)CCCC2)no1	D2 antag 44
Cc1ccc(S(=O)(=O)c2cn(CC(=O)Nc3ccc(F)cc3)c3cc4c(cc3c2=O)OCO4)cc1	none (no result: D2 antag, D2 PAM-2, D2 ag-1)
COc1ccc(CNC(=O)C2CCCN(C(=O)N3CCOc4ccccc43)C2)cc1 (stereo not drawn)	none (no result: D2 antag, D2 PAM-2, D2 ag-1)
Cc1ccc(C(=O)c2coc3c2C(=O)C(=O)c2ccccc2-3)cc1	D2 PAM-2 64, D2 ag-1 inconclusive
O=S(=O)(c1ccsc1)N1CC=C(c2ccccc2)CC1	D2 antag 34.7, D2 ag-2 36.4
Cc1ccc(NC(=O)C2CCCN(c3ncnc4c3nc3n4CCCCC3)C2)cc1Cl (stereo not drawn)	D2 antag 33
O=C(Cn1c(=O)n(Cc2ccc(F)cc2)c(=O)c2sc3ccccc3c21)Nc1ccc(F)cc1F	none (no result: D2 antag, D2 PAM-2, D2 ag-1)
CCN1CCSc2ccc(C(=O)NCc3cccc(F)c3)cc21	D2 antag 44
CC(=O)OC1C(N2CCCCC2)c2c(ccc(/C=C/C(=O)N3CCCCC3)c2O)OC1(C)C (stereo not drawn)	D2 antag 30
O=C(Cn1c(=O)c2cccn2c2cccnc21)NCCCN1CCN(c2ccc(F)cc2)CC1	D2 antag 54
CC(C)N(Cc1cc2ccccc2[nH]c1=O)C(=O)c1cccc([N+](=O)[O-])c1	none
Cc1cccc(C)c1Cn1c(C)c(C(=O)NCc2ccc([N+](=O)[O-])cc2)sc1=O	none (no result: D2 antag, D2 PAM-1, D2 ag-2)
CCCCNC(=S)NNC(=O)c1ccco1	D2 PAM-1 45.9
CC(C)(C)NC(=O)C1c2ccccc2Oc2ccccc21	D2 antag 47
O=C(NC(=S)N1CCOCC1)C12CC3CCC(CC(C3)C1)C2	none
Cc1ccsc1/C=N/NC(=O)c1nnn(-c2nonc2N)c1-c1ccc2c(c1)OCO2	none
CC(C)c1[nH]nc2c1C1(CCN(Cc3ccccc3)CC1)C(C#N)=C(N)O2	D2 antag 40
CCC(=O)N1c2ccccc2CC1C(=O)NCCN1CCN(c2cc(Cl)ccc2C)CC1 (stereo not drawn)	none (no result: D2 antag, D2 PAM-2, D2 ag-1)
COC(=O)c1ccn(CSc2cc(Cl)ccc2Cl)n1	D2 antag 41.8
O=C(C1CCN(CCCc2ccccc2)CC1)N(CCc1ccccc1)Cc1ccccc1	D2 antag 38.7
COC(=O)C(C(C)=O)C1=C/C(=N\S(=O)(=O)c2ccc(C)cc2)c2ccccc2C1=O (stereo not drawn)	D2 PAM-2 50.1
COc1ccc(/C(N)=N/OC(=O)c2ccc3c(c2)OCO3)cc1OC	D2 PAM-2 84.3
CC(C)(C)OC(=O)NCCCCCNC(=O)c1nc[nH]c1C(=O)NCC(=O)OCc1ccccc1	D2 PAM-2 52.0, D2 ag-1 inconclusive (no result: D2 antag, D2 PAM-1, D2 ag-2)
CCS(=O)(=O)N1CCc2cc(C(=O)Nc3cc(C(F)(F)F)ccc3Cl)ccc21	none (no result: D2 antag, D2 PAM-2, D2 ag-1)
Cc1c(C(=O)NCCc2ccc(S(N)(=O)=O)cc2)cccc1[N+](=O)[O-]	none
O=C(CCCn1cnc([N+](=O)[O-])n1)Nc1ccc(F)c(Cl)c1	none
CCOC(=O)c1c(C)oc2c1c1c(c3ccccc32)OCN(CCCC(=O)O)C1	none
Clc1ccc(OCCCN2CCCCC2)c(Br)c1	D2 antag 38.0
COc1cc(/C=C2\SC(=S)N(CCCCC(=O)O)C2=O)ccc1OS(=O)(=O)c1ccc(C)cc1	D2 antag 32.1, D2 PAM-2 inconclusive
Cc1ccc(NC(=O)c2cc(=O)n(Cc3ccccc3)c(=O)[nH]2)cc1C	D2 antag 34 (no result: D2 ag-2)
O=C(C1=C[C@@H](c2coc3ccccc3c2=O)C[C@@H](OCCCCO)O1)N1CCOCC1	D2 antag 62
O=C(NCC(c1cccnc1)N1CCc2ccccc21)C(=O)Nc1ccccc1F (stereo not drawn)	none (no result: D2 antag, D2 PAM-2, D2 ag-1)
Cc1c(C(=O)NCCC2=CCCCC2)oc2ccc(S(=O)(=O)N3CCOCC3)cc12	none
Cc1ccc(C(=O)NCN2CCN(c3ccccc3)CC2)cc1	none
COc1cc(OC)cc(C(=O)N[C@H](C(=O)OCn2nnc3ccccc3c2=O)C(C)C)c1	D2 PAM-1 31.1
CC(C)(C)C1CCc2nc(NC(=O)c3cccc(Cl)c3)sc2C1 (stereo not drawn)	none (no result: D2 antag, D2 PAM-2, D2 ag-1, D2 ag-2)
Cc1ccc(S(=O)(=O)N2CCOCC2)cc1C(=O)OCC(=O)Nc1ccc2[nH]c(=O)[nH]c2c1	none
O=C(c1ccc(C(=O)N2CCCCCC2)cc1)N1CCCCCC1	D2 PAM-1 31.5
Cc1cc(-n2c(C)cc(C(=O)COc3ccc(F)c(F)c3)c2C)no1	D2 antag 30.0
CC(C)c1ccc(NC(=O)c2cc3c(=O)[nH]c4ccccc4c3n2C)cc1	none (no result: D2 antag, D2 PAM-2, D2 ag-1)
O=c1oc2cc(O)ccc2cc1-c1nc2c(s1)CCc1ccccc1-2	D2 antag 80, D2 ag-2 141
COc1ccc(C(C(=O)NCc2ccccc2)N(C(=O)Cn2nnc3ccccc32)c2cccc(OC)c2)cc1 (stereo not drawn)	none (no result: D2 antag, D2 PAM-2, D2 ag-1)
COc1ccc(S(=O)(=O)N2CCCCCC2)cc1C(=O)N(C)Cc1c(F)cccc1Cl	none
COc1ccccc1N1CCN(CC(=O)Nc2ccc(Cl)c(C(F)(F)F)c2)CC1	D2 antag 81
CCCC12CN3CCN(CC(C3)/C1=N\NC(=O)c1ccc(F)cc1)C2	none
CC1CCN(C(=O)COC(=O)c2cccc(S(=O)(=O)N(C)c3ccccc3)c2)CC1	D2 antag 43
CN(CCCOc1ccccc1F)Cc1ccccc1	none
c1ccc2c(NC3CCCC3)nnc(NC3CCCC3)c2c1	D2 antag 49.2
